Source: PubChem BioAssay (Tox21)
Unmarked numbers belong to inactive results. Inconclusive results are not listed. Where a call stands in place of a potency, no number is given. Active and inactive are the calls of the source. Unless noted, the call rests on the fitted dose curve; in most records, active means well fitted curve in the direction sought with a large enough effect in the repeat runs; inconclusive means weak or mixed curves; inactive means no such curve, though single readings can be large; an effect the other way counts as inactive or inconclusive.

What was measured:
[1] = A CellTox Green Cytotoxicity Assay to monitor cytotoxicity in HepG2 cells - 0 hour (AID 1224882); further: nearly all actives have a fitted effect of over 35% in size
Procedure, shortened: (§1)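 HepG2 cells were seeded together with the CellTox Green dye at 600 cells/well, left 5 h at 37 C/5% CO2, then given compounds in DMSO. Fluorescence from dye bound to dead-cell DNA was read repeatedly over 40 h of treatment at 37 C.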

[2] = A CellTox Green Cytotoxicity Assay to monitor cytotoxicity in HepG2 cells - 32 hour (AID 1224883); further: nearly all actives have a fitted effect of over 50% in size
Procedure, shortened: as §1

[3] = A CellTox Green Cytotoxicity Assay to monitor cytotoxicity in HEK293 cells - 8 hour (AID 1224884); further: nearly all actives have a fitted effect of over 35% in size
Procedure, shortened: (§2)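 HEK293 cells premixed with CellTox Green dye were seeded at 600 cells/well and left 5 h at 37 C/5% CO2 before pin transfer of 23 nL compound in DMSO. Fluorescence from dye bound to dead-cell DNA was read during 40 h treatment.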

[4] = qHTS RealTime-Glo MT Cell Viability Assay in HepG2 cells - 16 hour (AID 1224885); further: nearly all actives have a fitted effect of over 50% in size
Procedure, shortened: (§3)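 HepG2 suspension premixed with RealTime-Glo reagents is plated at 600 cells per well and left 5 h at 37 C/5% CO2. Compounds in DMSO then go in, and bioluminescence reflecting viable cell number is recorded over 40 h.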

[5] = qHTS RealTime-Glo MT Cell Viability Assay in HEK293 cells - 24 hour (AID 1224886); further: top concentration of the series differs between compounds; nearly all actives have a fitted effect of over 50% in size
Procedure, shortened: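 Reads taken at 0, 8, 16, 24, 32 and 40 h from the same wells. HEK293 cells (600/well) carried RealTime-Glo reagents from seeding, with compound added after a 5 h settle at 37 C.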

[6] = qHTS RealTime-Glo MT Cell Viability Assay in HEK293 cells - 8 hour (AID 1224887); further: top concentration of the series differs between compounds; nearly all actives have a fitted effect of over 50% in size
Procedure, shortened: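 HEK293 cells mixed with RealTime-Glo reagents (NanoLuc plus cell-permeant prosubstrate) at 600 cells/well, preincubated 5 h at 37 C/5% CO2, then given 23 nL compound in DMSO. Nonlytic luminescence from viable cells was read at 0, 8, 16, 24, 32 and 40 h.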

[7] = A CellTox Green Cytotoxicity Assay to monitor cytotoxicity in HEK293 cells - 16 hour (AID 1224888); further: nearly all actives have a fitted effect of over 35% in size
Procedure, shortened: as §2

[8] = qHTS RealTime-Glo MT Cell Viability Assay in HepG2 cells - 0 hour (AID 1224889); further: nearly all actives have a fitted effect of over 50% in size
Procedure, shortened: as §3

[9] = A CellTox Green Cytotoxicity Assay to monitor cytotoxicity in HepG2 cells - 8 hour (AID 1224890); further: nearly all actives have a fitted effect of over 45% in size
Procedure, shortened: as §1

[10] = qHTS assay to identify small molecule antagonists of the estrogen receptor alpha (ER-alpha) signaling pathway using the BG1 cell line in the presence of 0.1 nM 17-beta-estradiol - cell viability counter screen (AID 1259241); further: nearly all actives have a fitted effect of over 40% in size
Procedure, shortened: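 VM7Luc4E2 cells (endogenous full-length ER-alpha, 4xERE-luciferase), cultured 5 days in charcoal-stripped serum, exposed to compounds with 0.1 nM 17beta-estradiol (final) for 22 hr at 37C. Viability read in same wells as live-cell protease fluorescence after 30 min.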

[11] = qHTS assay to identify small molecule antagonists of the androgen receptor (AR) signaling pathway using the MDA cell line in the presence of 0.5 nM R1881 - cell viability counter screen (AID 1259242); further: nearly all actives have a fitted effect of over 45% in size
Procedure, shortened: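 MDA-kb2 cells (human breast carcinoma, stably carrying MMTV-luciferase reporter) were exposed to compounds with 0.5 nM R1881 (final) for 16 hr at 37C, 0% CO2; viability then read as live-cell protease fluorescence (CellTiter-Fluor, 30 min) in the same wells.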

[12] = qHTS assay to identify small molecule HDAC inhibitors (AID 1259364); further: top concentration of the series differs between compounds; nearly all actives have a fitted effect of over 45% in size
Procedure, shortened: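 Wild-type HCT-116 cells were plated overnight, exposed to compounds for 2 h at 37 °C, then given HDAC-Glo class I/II luminogenic reagent for 30 min at room temperature before luminescence was read.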

[13] = qHTS assay to identify small molecule HDAC inhibitors - cell viability counter screen (AID 1259365)
Procedure, shortened: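 Wild-type HCT-116 cells, 1,500/well, cultured overnight, then compound-treated 2 h at 37 C. Viability measured as ATP luminescence with CellTiter-Glo after 30 min at room temperature.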

[14] = qHTS assay to identify small molecule antagonists of the sonic hedgehog signaling (Shh) pathway - cell viability counter screen (AID 1259367); further: nearly all actives have a fitted effect of over 55% in size
Procedure, shortened: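 Using CellTiter-Fluor, viability of Gli1-Luc reporter 3T3 cells is read by fluorescence in the wells used for the Shh luciferase assay. Treatment lasts 23 hr with conditioned medium, then reagent 1 hr at 37C.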

[15] = qHTS assay to identify small molecule agonists of the sonic hedgehog signaling (Shh) pathway (AID 1259368; calls by dose curve; further: series mostly up to about 92 µM; nearly all actives have a fitted effect of over 15% in size)
Procedure, shortened: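 NIH/3T3-derived 3T3Gli1-Luc cells carrying a stably integrated Gli1 response element–firefly luciferase reporter were plated, left 4 hr at 37 C, then given compounds in DMSO for 24 hr. Luminescence was read 30 min after adding luciferase reagent.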

[16] = qHTS assay to identify small molecule agonists of the sonic hedgehog signaling (Shh) pathway - cell viability counter screen (AID 1259366); further: nearly all actives have a fitted effect of over 50% in size
Procedure, shortened: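 NIH/3T3-derived Gli1-Luc reporter cells, 2,000 per well, received compound after 4 h and were treated about 23 h at 37C. Viability measured in the same wells by CellTiter-Fluor fluorescence after 1 h.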

[17] = qHTS assay to identify small molecule antagonists of the sonic hedgehog signaling (Shh) pathway (AID 1259369; calls by dose curve; further: nearly all actives have a fitted effect of over 45% in size; further: potency means the concentration at half of the fitted maximal effect)
Procedure, shortened: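 NIH/3T3-derived 3T3Gli1-Luc cells with stably integrated Gli1-Luc reporter were preincubated 4hr at 37 C, then given compounds in DMSO plus Shh conditioned medium and incubated 24hr. Firefly luciferase luminescence read after 30min reagent at room temperature.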

[18] = biological target: Estrogen receptor (Homo sapiens) (UniProt P03372); assay: qHTS assay to identify small molecule antagonists of the estrogen receptor alpha (ER-alpha) signaling pathway using the BG1 cell line in the presence of 0.1 nM 17-beta-estradiol (AID 1259244); further: nearly all actives have a fitted effect of over 50% in size
Sequence of Estrogen receptor (Homo sapiens) (P03372 whole entry, looked up): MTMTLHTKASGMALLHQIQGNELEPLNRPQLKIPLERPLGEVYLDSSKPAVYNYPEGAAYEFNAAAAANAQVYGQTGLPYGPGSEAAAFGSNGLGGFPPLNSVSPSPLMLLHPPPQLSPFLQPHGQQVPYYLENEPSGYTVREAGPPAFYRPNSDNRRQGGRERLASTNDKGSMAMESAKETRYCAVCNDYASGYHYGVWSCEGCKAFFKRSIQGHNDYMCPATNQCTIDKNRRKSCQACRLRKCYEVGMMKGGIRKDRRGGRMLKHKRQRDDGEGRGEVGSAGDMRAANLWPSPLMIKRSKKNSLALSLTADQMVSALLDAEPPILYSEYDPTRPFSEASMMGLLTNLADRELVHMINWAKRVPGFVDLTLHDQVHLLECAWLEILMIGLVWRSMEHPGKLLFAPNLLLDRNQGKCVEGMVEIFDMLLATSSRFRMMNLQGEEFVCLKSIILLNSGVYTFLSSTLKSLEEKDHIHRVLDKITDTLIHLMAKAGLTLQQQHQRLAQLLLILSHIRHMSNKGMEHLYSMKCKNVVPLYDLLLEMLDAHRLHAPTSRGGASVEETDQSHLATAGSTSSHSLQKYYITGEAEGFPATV
Procedure, shortened: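 VM7Luc4E2 cells (endogenous full-length ER-alpha, stable 4xERE-luciferase) were grown 5 days in phenol red-free medium with charcoal-stripped FBS, then exposed 22 h at 37C to compounds plus 0.1 nM (final) 17beta-estradiol; ONE-Glo luminescence read-out.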

[19] = qHTS assay to identify small molecule phospholipidosis (PLD) inducers (AID 1259344; active means well fitted curve in the direction sought with a large enough effect; an effect the other way counts as inactive or inconclusive)
Procedure, shortened: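 Fluorescent phospholipid staining (LipidTOX Red) measured by automated microscopy in fixed HepG2 cells after 24 h treatment; nuclei counterstained with Hoechst 33342; amiodarone as reference inducer.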

[20] = biological target: Androgen receptor (Homo sapiens) (UniProt P10275); assay: qHTS assay to identify small molecule antagonists of the androgen receptor (AR) signaling pathway using the MDA cell line in the presence of 0.5 nM R1881 (AID 1259243); further: nearly all actives have a fitted effect of over 50% in size
Sequence of Androgen receptor (Homo sapiens) (P10275 whole entry, looked up): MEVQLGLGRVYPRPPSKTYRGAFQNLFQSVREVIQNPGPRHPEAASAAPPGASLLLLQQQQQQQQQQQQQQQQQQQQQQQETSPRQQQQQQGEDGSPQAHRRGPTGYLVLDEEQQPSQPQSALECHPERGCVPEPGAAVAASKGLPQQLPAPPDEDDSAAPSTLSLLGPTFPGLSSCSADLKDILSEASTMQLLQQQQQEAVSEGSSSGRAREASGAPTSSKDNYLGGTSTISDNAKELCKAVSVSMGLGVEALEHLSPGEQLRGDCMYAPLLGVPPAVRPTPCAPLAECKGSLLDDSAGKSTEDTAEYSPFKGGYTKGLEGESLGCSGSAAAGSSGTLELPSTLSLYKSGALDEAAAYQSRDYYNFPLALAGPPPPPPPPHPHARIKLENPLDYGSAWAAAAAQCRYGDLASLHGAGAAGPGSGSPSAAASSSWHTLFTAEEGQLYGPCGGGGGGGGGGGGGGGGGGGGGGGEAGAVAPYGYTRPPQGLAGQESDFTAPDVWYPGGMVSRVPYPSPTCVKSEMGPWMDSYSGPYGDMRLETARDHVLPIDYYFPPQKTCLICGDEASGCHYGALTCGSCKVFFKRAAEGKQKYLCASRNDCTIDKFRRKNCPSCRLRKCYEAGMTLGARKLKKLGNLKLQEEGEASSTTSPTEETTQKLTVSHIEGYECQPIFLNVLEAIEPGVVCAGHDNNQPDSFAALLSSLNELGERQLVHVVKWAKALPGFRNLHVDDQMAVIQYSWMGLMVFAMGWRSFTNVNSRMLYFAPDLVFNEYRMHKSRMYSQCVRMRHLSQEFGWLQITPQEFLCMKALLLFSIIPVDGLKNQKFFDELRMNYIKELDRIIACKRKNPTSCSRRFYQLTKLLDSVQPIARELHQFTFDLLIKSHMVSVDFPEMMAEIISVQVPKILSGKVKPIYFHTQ
Procedure, shortened: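 MDA-kb2 human breast carcinoma cells carrying an MMTV-luciferase reporter (AR- and GR-responsive) were plated, rested 5 hr at 37C, dosed with compounds, then stimulated with 0.5 nM R1881 (final) for 16 hr; luminescence was read after ONE-Glo.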

SMILES	Potency [1]	Potency [2]	outcome [3]	outcome [4]	Potency [5]	Potency [6]	outcome [7]	Potency [8]	outcome [9]	outcome [10]	outcome [11]	Potency [12]	outcome [13]	Potency [14]	outcome [15]	Potency [16]	Potency [17]	outcome [18]	outcome [19]	Potency [20]
CN(C)CCCN(C)CCCN(C)C	inactive	inactive	inactive	inactive	inactive	inactive	inactive	inactive	inactive	inactive	inactive	inactive	inactive	inactive	inactive	–	–	–	–	–
OCCc1ccccn1	inactive	inactive	inactive	inactive	inactive	inactive	inactive	inactive	inactive	inactive	inactive	inactive	inactive	inactive	inactive	inactive	inactive	–	–	–
CC1(C)[C@@H]2CC[C@@]1(C)[C@H](O)C2	inactive	inactive	inactive	inactive	inactive	inactive	inactive	inactive	inactive	inactive	inactive	inactive	inactive	inactive	inactive	–	inactive	–	–	–
OCCCCCO	inactive	inactive	inactive	inactive	inactive	inactive	inactive	inactive	inactive	inactive	inactive	inactive	inactive	inactive	inactive	inactive	–	–	–	–
CCN(C=O)CC	inactive	inactive	inactive	inactive	inactive	inactive	inactive	inactive	inactive	inactive	inactive	inactive	inactive	inactive	inactive	inactive	inactive	–	–	–
O=C(O)CNC(=O)c1ccc(CO)o1	inactive	inactive	inactive	inactive	inactive	inactive	inactive	inactive	inactive	inactive	inactive	inactive	inactive	inactive	inactive	inactive	inactive	–	–	–
Cc1ccnc(NS(=O)(=O)c2ccc(N)cc2)n1	inactive	inactive	inactive	inactive	inactive	inactive	inactive	–	inactive	inactive	inactive	inactive	inactive	inactive	inactive	inactive	–	inactive	inactive	–
[Ca+2]	inactive	inactive	inactive	inactive	inactive	inactive	inactive	inactive	inactive	inactive	inactive	inactive	inactive	inactive	inactive	inactive	inactive	–	–	–
Cc1ccccc1N=C(N)N=C(N)N	inactive	inactive	inactive	inactive	inactive	inactive	inactive	inactive	inactive	inactive	inactive	inactive	inactive	inactive	inactive	–	inactive	–	–	–
C=CN1CCCCCC1=O	inactive	inactive	inactive	inactive	inactive	inactive	inactive	inactive	inactive	inactive	inactive	inactive	inactive	inactive	inactive	inactive	inactive	–	–	–
CCN1CCOCC1	inactive	inactive	inactive	inactive	inactive	inactive	inactive	inactive	inactive	inactive	inactive	inactive	inactive	inactive	inactive	–	inactive	–	–	–
CC(C#N)(CCC(=O)O)N=NC(C)(C#N)CCC(=O)O (stereo unspecified)	inactive	inactive	inactive	inactive	inactive	inactive	inactive	inactive	inactive	inactive	inactive	–	inactive	inactive	inactive	inactive	–	–	–	–
CCCCCCCCCCCCSC	inactive	inactive	inactive	inactive	inactive	inactive	inactive	inactive	inactive	inactive	inactive	inactive	inactive	inactive	inactive	inactive	inactive	–	–	–
O=C(O)CC(C(=O)O)S(=O)(=O)O (stereo unspecified)	inactive	inactive	inactive	inactive	inactive	inactive	inactive	inactive	inactive	–	inactive	inactive	inactive	inactive	inactive	inactive	30.6 µM (active)	–	–	–
CC(C)(C)OC(=O)c1cccc(N)c1	inactive	inactive	inactive	inactive	inactive	inactive	inactive	inactive	inactive	inactive	inactive	–	inactive	inactive	inactive	inactive	–	–	–	–
NC(=O)NC1N=C([O][Al])NC1=O (stereo unspecified)	inactive	inactive	inactive	inactive	inactive	inactive	inactive	–	inactive	inactive	inactive	inactive	inactive	inactive	inactive	inactive	inactive	–	–	inactive
